Test system: Vero E6 infected with SARS-CoV-2
Experiment: inhibition of SARS-CoV-2 cytopathic effect; higher = more antiviral protection, active = above 15
Settings: 48 h

Measured: inhibition of SARS-CoV-2 cytopathic effect

Cc1cccc(C)c1NC(=O)CN1CCN(CCCC(c2ccc(F)cc2)c2ccc(F)cc2)CC1 [lidoflazine]
inactive: 1 nM -2.3% | 8.33 nM 0.7% | 100 nM 0.47% | 833.33 nM -1.87% | 10000 nM -10.2%

Cc1ccc(OC[C@@H](O)[C@H](C)NC(C)C)c2c1CCC2 (racemic)
inactive: 1 nM -1.05% | 8.33 nM -1.6% | 100 nM -1.43% | 833.33 nM -0.36% | 10000 nM -1.51%

Cc1ccc(S(=O)(=O)Nc2ccc3c(c2)c(C(=O)C(F)(F)F)cn3CC(=O)N[C@@H](CC(C)C)C(=O)O)cc1
inactive: 1 nM 0.38% | 8.33 nM -1.93% | 100 nM -1.37% | 833.33 nM 0.8% | 10000 nM 3.55%

O=C1CCC2CCC(=O)N12 [rolziracetam]
inactive: 1 nM 0.67% | 8.33 nM 1.21% | 100 nM 1.49% | 833.33 nM -1.36% | 10000 nM -2.89%

COc1ccc2cc1Oc1cc3c(cc1OC)CC[N+](C)(C)[C@H]3Cc1ccc(cc1)Oc1c(OC)c(OC)cc3c1[C@@H](C2)[N+](C)(C)CC3 [metocurine]
inactive: 1 nM -0.82% | 8.33 nM 0.93% | 100 nM 1.08% | 833.33 nM -3.28% | 10000 nM -0.33%

CC(=O)N[C@H]1[C@H]([C@H](O)[C@H](O)CO)OC(O)(C(=O)O)C[C@@H]1O (mixture of isomers) [aceneuramic-acid]
inactive: 1 nM -6.31% | 8.33 nM 1.91% | 100 nM -1.39% | 833.33 nM -2.36% | 10000 nM -0.15%

CCCCCCCCCCCCCCCC(=O)OC[C@H](O)[C@H]1OC(=O)C(O)=C1O [L-ascorbyl-6-palmitate]
inactive: 1 nM 2.02% | 8.33 nM 0.04% | 100 nM 0.01% | 833.33 nM 0.96% | 10000 nM -0.63%

COc1cc(N)c(Cl)cc1C(=O)N[C@@H]1CCN(CCCOc2ccc(F)cc2)C[C@@H]1OC (racemic) [cisapride]
inactive: 1 nM -0.68% | 8.33 nM -0.92% | 100 nM 1.02% | 833.33 nM 2.56% | 10000 nM -4.6%

C[C@]12C=CC(=O)C=C1CC[C@@H]1[C@@H]2CC[C@]2(C)OC(=O)CC[C@@H]12 [Testolactone]
inactive: 1 nM -1.05% | 8.33 nM -0.81% | 100 nM -0.43% | 833.33 nM -1.59% | 10000 nM 11.2%

Clc1ccc(C(c2ccc(Cl)cc2)C(Cl)(Cl)Cl)cc1
inactive: 1 nM 1.71% | 8.33 nM 4.86% | 100 nM 0.57% | 833.33 nM -1.73% | 10000 nM -1.33%
